In article PMC11006913:

Experiments:
Test in all cases: PBM; 200 nM protein, PBS
Details in all cases: dsDNA, one strand shown
HESX1 [1] = target: HESX1 (Homo sapiens, UniProt Q9UBX0 95-180, R165K)
SHOX [2] = target: SHOX (Homo sapiens, UniProt O15266 103-189)
ALX4 [3] = target: ALX4 (Homo sapiens, UniProt Q9H161 200-286)
PRRX1 [4] = target: PRRX1 (Homo sapiens, UniProt P54821 80-166, F113S)
ALX4 [5] = target: ALX4 (Homo sapiens, UniProt Q9H161 200-286, Q225E)
HESX1 [6] = target: HESX1 (Homo sapiens, UniProt Q9UBX0 95-180)
Chain of HESX1 (Homo sapiens, UniProt Q9UBX0 95-180) (Q9UBX0 95-180): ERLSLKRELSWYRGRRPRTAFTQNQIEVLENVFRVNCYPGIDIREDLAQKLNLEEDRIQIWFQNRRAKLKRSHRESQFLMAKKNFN

MSX2 [7] = target: MSX2 (Homo sapiens, UniProt P35548 130-214, R199I)
Chain of MSX2 (Homo sapiens, UniProt P35548 130-214, R199I) (P35548 130-214 R199I): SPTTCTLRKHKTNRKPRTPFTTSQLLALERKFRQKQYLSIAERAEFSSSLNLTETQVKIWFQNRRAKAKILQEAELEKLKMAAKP

ALX1 [8] = target: ALX1 (Homo sapiens, UniProt Q15699 118-204, L144V)
Chain of ALX1 (Homo sapiens, UniProt Q15699 118-204, L144V) (Q15699 118-204 L144V): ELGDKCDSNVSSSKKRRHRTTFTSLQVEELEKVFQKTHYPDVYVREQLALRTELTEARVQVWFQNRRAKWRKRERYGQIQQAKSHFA

SHOX [9] = target: SHOX (Homo sapiens, UniProt O15266 103-189, R173C)
Chain of SHOX (Homo sapiens, UniProt O15266 103-189, R173C) (O15266 103-189 R173C): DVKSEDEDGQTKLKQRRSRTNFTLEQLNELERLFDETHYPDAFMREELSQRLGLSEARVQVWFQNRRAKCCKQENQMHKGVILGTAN

ALX1 [10] = target: ALX1 (Homo sapiens, UniProt Q15699 118-204, L144R)
Chain of ALX1 (Homo sapiens, UniProt Q15699 118-204, L144R) (Q15699 118-204 L144R): as the sequence (Q15699 118-204 L144V) above, with V27R counted along it

PROP1 [11] = target: PROP1 (Homo sapiens, UniProt O75360 56-141)
Chain of PROP1 (Homo sapiens, UniProt O75360 56-141) (O75360 56-141): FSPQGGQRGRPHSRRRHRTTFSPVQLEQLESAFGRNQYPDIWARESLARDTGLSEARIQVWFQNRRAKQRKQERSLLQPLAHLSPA

HESX1 [12] = target: HESX1 (Homo sapiens, UniProt Q9UBX0 95-180, R109Q)
Chain of HESX1 (Homo sapiens, UniProt Q9UBX0 95-180, R109Q) (Q9UBX0 95-180 R109Q): as the sequence (Q9UBX0 95-180) above, with R15Q counted along it

PROP1 [13] = target: PROP1 (Homo sapiens, UniProt O75360 56-141, R99H)
Chain of PROP1 (Homo sapiens, UniProt O75360 56-141, R99H) (O75360 56-141 R99H): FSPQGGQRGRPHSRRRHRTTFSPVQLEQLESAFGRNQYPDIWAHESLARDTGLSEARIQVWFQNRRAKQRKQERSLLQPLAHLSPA

ALX3 = ALX3 (Homo sapiens, UniProt O95076 139-225, L168Q)
Chain of ALX3 (O95076 139-225 L168Q): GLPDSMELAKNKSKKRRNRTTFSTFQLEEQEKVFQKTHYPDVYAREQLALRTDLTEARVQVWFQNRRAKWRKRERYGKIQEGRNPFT

HESX1 [14] = target: HESX1 (Homo sapiens, UniProt Q9UBX0 95-180, P111T)
Chain of HESX1 (Homo sapiens, UniProt Q9UBX0 95-180, P111T) (Q9UBX0 95-180 P111T): as the sequence (Q9UBX0 95-180) above, with P17T counted along it

PROP1 [15] = target: PROP1 (Homo sapiens, UniProt O75360 56-141, F88S)
Chain of PROP1 (Homo sapiens, UniProt O75360 56-141, F88S) (O75360 56-141 F88S): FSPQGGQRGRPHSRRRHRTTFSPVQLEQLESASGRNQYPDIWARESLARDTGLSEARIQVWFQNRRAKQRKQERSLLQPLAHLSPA

MSX2 [16] = target: MSX2 (Homo sapiens, UniProt P35548 130-214, F161Y)
Chain of MSX2 (Homo sapiens, UniProt P35548 130-214, F161Y) (P35548 130-214 F161Y): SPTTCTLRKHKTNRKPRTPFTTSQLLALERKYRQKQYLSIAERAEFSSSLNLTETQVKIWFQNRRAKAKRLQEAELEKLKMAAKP

HESX1 [17] = target: HESX1 (Homo sapiens, UniProt Q9UBX0 95-180, F115L)
Chain of HESX1 (Homo sapiens, UniProt Q9UBX0 95-180, F115L) (Q9UBX0 95-180 F115L): as the sequence (Q9UBX0 95-180) above, with F21L counted along it

ALX1 [18] = target: ALX1 (Homo sapiens, UniProt Q15699 118-204)
Chain of ALX1 (Homo sapiens, UniProt Q15699 118-204) (Q15699 118-204): as the sequence (Q15699 118-204 L144V) above, with V27L counted along it

PRRX1 [19] = target: PRRX1 (Homo sapiens, UniProt P54821 80-166)
Chain of PRRX1 (Homo sapiens, UniProt P54821 80-166) (P54821 80-166): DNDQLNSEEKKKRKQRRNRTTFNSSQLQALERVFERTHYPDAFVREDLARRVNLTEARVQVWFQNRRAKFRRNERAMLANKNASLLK

Chain of HESX1 (Homo sapiens, UniProt Q9UBX0 95-180, R165K) (Q9UBX0 95-180 R165K): as the sequence (Q9UBX0 95-180) above, with R71K counted along it
Chain of ALX4 (Homo sapiens, UniProt Q9H161 200-286, Q225E) (Q9H161 200-286 Q225E): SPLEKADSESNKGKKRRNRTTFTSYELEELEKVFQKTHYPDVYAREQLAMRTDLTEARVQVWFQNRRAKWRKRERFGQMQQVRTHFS
Chain of SHOX (Homo sapiens, UniProt O15266 103-189) (O15266 103-189): as the sequence (O15266 103-189 R173C) above, with C71R counted along it
Chain of ALX4 (Homo sapiens, UniProt Q9H161 200-286) (Q9H161 200-286): as the sequence (Q9H161 200-286 Q225E) above, with E26Q counted along it
Chain of PRRX1 (Homo sapiens, UniProt P54821 80-166, F113S) (P54821 80-166 F113S): as the sequence (P54821 80-166) above, with F34S counted along it

Sequence	binding signal (HESX1 [1])	binding signal (SHOX [2])	binding signal (ALX4 [3])	binding signal (PRRX1 [4])	binding signal (ALX4 [5])	binding signal (HESX1 [6])	binding signal (MSX2 [7])	binding signal (ALX1 [8])	binding signal (SHOX [9])	binding signal (ALX1 [10])	binding signal (PROP1 [11])	binding signal (HESX1 [12])	binding signal (PROP1 [13])	binding signal (ALX3)	binding signal (HESX1 [14])	binding signal (PROP1 [15])	binding signal (MSX2 [16])	binding signal (HESX1 [17])	binding signal (ALX1 [18])	binding signal (PRRX1 [19])
CCCAATTA	13.2 upbm affinity estimate (log intensity, higher = more binding, comparable within an allelic series)	12.5 upbm affinity estimate (log intensity, higher = more binding, comparable within an allelic series)	13.9 upbm affinity estimate (log intensity, higher = more binding, comparable within an allelic series)	11.3 upbm affinity estimate (log intensity, higher = more binding, comparable within an allelic series)	13.5 upbm affinity estimate (log intensity, higher = more binding, comparable within an allelic series)	13.1 upbm affinity estimate (log intensity, higher = more binding, comparable within an allelic series)	13 upbm affinity estimate (log intensity, higher = more binding, comparable within an allelic series)	11.9 upbm affinity estimate (log intensity, higher = more binding, comparable within an allelic series)	9.78 upbm affinity estimate (log intensity, higher = more binding, comparable within an allelic series)	11.6 upbm affinity estimate (log intensity, higher = more binding, comparable within an allelic series)	11.6 upbm affinity estimate (log intensity, higher = more binding, comparable within an allelic series)	9.78 upbm affinity estimate (log intensity, higher = more binding, comparable within an allelic series)	11.8 upbm affinity estimate (log intensity, higher = more binding, comparable within an allelic series)	10.7 upbm affinity estimate (log intensity, higher = more binding, comparable within an allelic series)	11.7 upbm affinity estimate (log intensity, higher = more binding, comparable within an allelic series)	7.5 upbm affinity estimate (log intensity, higher = more binding, comparable within an allelic series)	13.7 upbm affinity estimate (log intensity, higher = more binding, comparable within an allelic series)	8.14 upbm affinity estimate (log intensity, higher = more binding, comparable within an allelic series)	12.5 upbm affinity estimate (log intensity, higher = more binding, comparable within an allelic series)	13.4 upbm affinity estimate (log intensity, higher = more binding, comparable within an allelic series)
AATTAGCC	11.4 upbm affinity estimate (log intensity, higher = more binding, comparable within an allelic series)	11.9 upbm affinity estimate (log intensity, higher = more binding, comparable within an allelic series)	13.8 upbm affinity estimate (log intensity, higher = more binding, comparable within an allelic series)	10.7 upbm affinity estimate (log intensity, higher = more binding, comparable within an allelic series)	12.6 upbm affinity estimate (log intensity, higher = more binding, comparable within an allelic series)	11.5 upbm affinity estimate (log intensity, higher = more binding, comparable within an allelic series)	12.1 upbm affinity estimate (log intensity, higher = more binding, comparable within an allelic series)	11.2 upbm affinity estimate (log intensity, higher = more binding, comparable within an allelic series)	9.22 upbm affinity estimate (log intensity, higher = more binding, comparable within an allelic series)	10.8 upbm affinity estimate (log intensity, higher = more binding, comparable within an allelic series)		8.71 upbm affinity estimate (log intensity, higher = more binding, comparable within an allelic series)	10.8 upbm affinity estimate (log intensity, higher = more binding, comparable within an allelic series)	10.1 upbm affinity estimate (log intensity, higher = more binding, comparable within an allelic series)	10.2 upbm affinity estimate (log intensity, higher = more binding, comparable within an allelic series)		12.9 upbm affinity estimate (log intensity, higher = more binding, comparable within an allelic series)	7.46 upbm affinity estimate (log intensity, higher = more binding, comparable within an allelic series)	12.4 upbm affinity estimate (log intensity, higher = more binding, comparable within an allelic series)	13.2 upbm affinity estimate (log intensity, higher = more binding, comparable within an allelic series)
AATTAGAT	11.3 upbm affinity estimate (log intensity, higher = more binding, comparable within an allelic series)	11.6 upbm affinity estimate (log intensity, higher = more binding, comparable within an allelic series)	13.7 upbm affinity estimate (log intensity, higher = more binding, comparable within an allelic series)	11.1 upbm affinity estimate (log intensity, higher = more binding, comparable within an allelic series)	12.6 upbm affinity estimate (log intensity, higher = more binding, comparable within an allelic series)	11.4 upbm affinity estimate (log intensity, higher = more binding, comparable within an allelic series)		11.6 upbm affinity estimate (log intensity, higher = more binding, comparable within an allelic series)	9.16 upbm affinity estimate (log intensity, higher = more binding, comparable within an allelic series)	11.1 upbm affinity estimate (log intensity, higher = more binding, comparable within an allelic series)	11.5 upbm affinity estimate (log intensity, higher = more binding, comparable within an allelic series)	8.52 upbm affinity estimate (log intensity, higher = more binding, comparable within an allelic series)	10.9 upbm affinity estimate (log intensity, higher = more binding, comparable within an allelic series)	10.2 upbm affinity estimate (log intensity, higher = more binding, comparable within an allelic series)	10.1 upbm affinity estimate (log intensity, higher = more binding, comparable within an allelic series)	7.72 upbm affinity estimate (log intensity, higher = more binding, comparable within an allelic series)		7.63 upbm affinity estimate (log intensity, higher = more binding, comparable within an allelic series)	12.2 upbm affinity estimate (log intensity, higher = more binding, comparable within an allelic series)	13.3 upbm affinity estimate (log intensity, higher = more binding, comparable within an allelic series)
CAATTATA	12.8 upbm affinity estimate (log intensity, higher = more binding, comparable within an allelic series)	12.2 upbm affinity estimate (log intensity, higher = more binding, comparable within an allelic series)	13.8 upbm affinity estimate (log intensity, higher = more binding, comparable within an allelic series)	11.5 upbm affinity estimate (log intensity, higher = more binding, comparable within an allelic series)	13.4 upbm affinity estimate (log intensity, higher = more binding, comparable within an allelic series)	12.8 upbm affinity estimate (log intensity, higher = more binding, comparable within an allelic series)	13.1 upbm affinity estimate (log intensity, higher = more binding, comparable within an allelic series)	11.7 upbm affinity estimate (log intensity, higher = more binding, comparable within an allelic series)	9.46 upbm affinity estimate (log intensity, higher = more binding, comparable within an allelic series)	11.4 upbm affinity estimate (log intensity, higher = more binding, comparable within an allelic series)	11.4 upbm affinity estimate (log intensity, higher = more binding, comparable within an allelic series)	8.93 upbm affinity estimate (log intensity, higher = more binding, comparable within an allelic series)	11.5 upbm affinity estimate (log intensity, higher = more binding, comparable within an allelic series)	10.7 upbm affinity estimate (log intensity, higher = more binding, comparable within an allelic series)	11.4 upbm affinity estimate (log intensity, higher = more binding, comparable within an allelic series)	7.86 upbm affinity estimate (log intensity, higher = more binding, comparable within an allelic series)	13.7 upbm affinity estimate (log intensity, higher = more binding, comparable within an allelic series)	8.06 upbm affinity estimate (log intensity, higher = more binding, comparable within an allelic series)	12.3 upbm affinity estimate (log intensity, higher = more binding, comparable within an allelic series)	13.4 upbm affinity estimate (log intensity, higher = more binding, comparable within an allelic series)
CCAATTAG	13.5 upbm affinity estimate (log intensity, higher = more binding, comparable within an allelic series)	12.8 upbm affinity estimate (log intensity, higher = more binding, comparable within an allelic series)	14.1 upbm affinity estimate (log intensity, higher = more binding, comparable within an allelic series)	11.2 upbm affinity estimate (log intensity, higher = more binding, comparable within an allelic series)	13.6 upbm affinity estimate (log intensity, higher = more binding, comparable within an allelic series)	13.4 upbm affinity estimate (log intensity, higher = more binding, comparable within an allelic series)	13.1 upbm affinity estimate (log intensity, higher = more binding, comparable within an allelic series)	12 upbm affinity estimate (log intensity, higher = more binding, comparable within an allelic series)	10.3 upbm affinity estimate (log intensity, higher = more binding, comparable within an allelic series)	11.7 upbm affinity estimate (log intensity, higher = more binding, comparable within an allelic series)	11.9 upbm affinity estimate (log intensity, higher = more binding, comparable within an allelic series)	10.5 upbm affinity estimate (log intensity, higher = more binding, comparable within an allelic series)	12.1 upbm affinity estimate (log intensity, higher = more binding, comparable within an allelic series)	10.9 upbm affinity estimate (log intensity, higher = more binding, comparable within an allelic series)	12.2 upbm affinity estimate (log intensity, higher = more binding, comparable within an allelic series)	7.63 upbm affinity estimate (log intensity, higher = more binding, comparable within an allelic series)	13.7 upbm affinity estimate (log intensity, higher = more binding, comparable within an allelic series)	8.12 upbm affinity estimate (log intensity, higher = more binding, comparable within an allelic series)	12.7 upbm affinity estimate (log intensity, higher = more binding, comparable within an allelic series)	13.4 upbm affinity estimate (log intensity, higher = more binding, comparable within an allelic series)
ACAATTAG	11.8 upbm affinity estimate (log intensity, higher = more binding, comparable within an allelic series)	11.6 upbm affinity estimate (log intensity, higher = more binding, comparable within an allelic series)				12.1 upbm affinity estimate (log intensity, higher = more binding, comparable within an allelic series)	12.6 upbm affinity estimate (log intensity, higher = more binding, comparable within an allelic series)	11.2 upbm affinity estimate (log intensity, higher = more binding, comparable within an allelic series)	9.13 upbm affinity estimate (log intensity, higher = more binding, comparable within an allelic series)	10.8 upbm affinity estimate (log intensity, higher = more binding, comparable within an allelic series)	11.1 upbm affinity estimate (log intensity, higher = more binding, comparable within an allelic series)	8.66 upbm affinity estimate (log intensity, higher = more binding, comparable within an allelic series)	11 upbm affinity estimate (log intensity, higher = more binding, comparable within an allelic series)		10.4 upbm affinity estimate (log intensity, higher = more binding, comparable within an allelic series)	7.51 upbm affinity estimate (log intensity, higher = more binding, comparable within an allelic series)	13.3 upbm affinity estimate (log intensity, higher = more binding, comparable within an allelic series)	7.42 upbm affinity estimate (log intensity, higher = more binding, comparable within an allelic series)	12 upbm affinity estimate (log intensity, higher = more binding, comparable within an allelic series)	
AACTAATT	11.5 upbm affinity estimate (log intensity, higher = more binding, comparable within an allelic series)	11.5 upbm affinity estimate (log intensity, higher = more binding, comparable within an allelic series)	13.7 upbm affinity estimate (log intensity, higher = more binding, comparable within an allelic series)	11.1 upbm affinity estimate (log intensity, higher = more binding, comparable within an allelic series)	12.7 upbm affinity estimate (log intensity, higher = more binding, comparable within an allelic series)	11.5 upbm affinity estimate (log intensity, higher = more binding, comparable within an allelic series)	12.2 upbm affinity estimate (log intensity, higher = more binding, comparable within an allelic series)	11.5 upbm affinity estimate (log intensity, higher = more binding, comparable within an allelic series)	9.12 upbm affinity estimate (log intensity, higher = more binding, comparable within an allelic series)	11.2 upbm affinity estimate (log intensity, higher = more binding, comparable within an allelic series)	11.2 upbm affinity estimate (log intensity, higher = more binding, comparable within an allelic series)	8.89 upbm affinity estimate (log intensity, higher = more binding, comparable within an allelic series)	11.1 upbm affinity estimate (log intensity, higher = more binding, comparable within an allelic series)	10.3 upbm affinity estimate (log intensity, higher = more binding, comparable within an allelic series)	10.3 upbm affinity estimate (log intensity, higher = more binding, comparable within an allelic series)	7.84 upbm affinity estimate (log intensity, higher = more binding, comparable within an allelic series)	12.9 upbm affinity estimate (log intensity, higher = more binding, comparable within an allelic series)	7.81 upbm affinity estimate (log intensity, higher = more binding, comparable within an allelic series)	12.3 upbm affinity estimate (log intensity, higher = more binding, comparable within an allelic series)	13.3 upbm affinity estimate (log intensity, higher = more binding, comparable within an allelic series)
AATTAGCG	11.8 upbm affinity estimate (log intensity, higher = more binding, comparable within an allelic series)	12 upbm affinity estimate (log intensity, higher = more binding, comparable within an allelic series)	13.9 upbm affinity estimate (log intensity, higher = more binding, comparable within an allelic series)	11 upbm affinity estimate (log intensity, higher = more binding, comparable within an allelic series)	13.1 upbm affinity estimate (log intensity, higher = more binding, comparable within an allelic series)	11.9 upbm affinity estimate (log intensity, higher = more binding, comparable within an allelic series)	12.4 upbm affinity estimate (log intensity, higher = more binding, comparable within an allelic series)	11.7 upbm affinity estimate (log intensity, higher = more binding, comparable within an allelic series)	9.63 upbm affinity estimate (log intensity, higher = more binding, comparable within an allelic series)	11.3 upbm affinity estimate (log intensity, higher = more binding, comparable within an allelic series)	11.2 upbm affinity estimate (log intensity, higher = more binding, comparable within an allelic series)	8.95 upbm affinity estimate (log intensity, higher = more binding, comparable within an allelic series)	11.2 upbm affinity estimate (log intensity, higher = more binding, comparable within an allelic series)	10.4 upbm affinity estimate (log intensity, higher = more binding, comparable within an allelic series)	10.6 upbm affinity estimate (log intensity, higher = more binding, comparable within an allelic series)	7.48 upbm affinity estimate (log intensity, higher = more binding, comparable within an allelic series)	13 upbm affinity estimate (log intensity, higher = more binding, comparable within an allelic series)	7.68 upbm affinity estimate (log intensity, higher = more binding, comparable within an allelic series)	12.6 upbm affinity estimate (log intensity, higher = more binding, comparable within an allelic series)	13.3 upbm affinity estimate (log intensity, higher = more binding, comparable within an allelic series)
